From PubChem BioAssay (Tox21) come the findings set out here.

A short description of assay [1]: qHTS assay to identify small molecule agonists of the sonic hedgehog signaling (Shh) pathway (AID 1259368; calls by dose curve;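 also: NIH/3T3-derived 3T3Gli1-Luc cells carrying a stable Gli1-driven firefly luciferase reporter; series mostly up to about 92 µM; nearly all actives have a fitted effect of over 15% in size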). In a few lines:
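Mouse fibroblast (NIH/3T3) reporter cells with stably integrated Gli1-Luc were treated 24 hr with compound; firefly luciferase luminescence served as the read-out.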

The target of assay [2] is Estrogen receptor beta (Homo sapiens) (UniProt Q92731). Briefly: qHTS assay to identify small molecule antagonists of the estrogen receptor beta (ER-beta) signaling pathway (AID 1259378; active = well fitted inhibition curve with a large enough effect in the signal ratio in the repeat runs, not every such curve was filed as active; the % refers to the signal ratio). Summed up: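 ER-beta-UAS-bla HEK293T (GripTite) cells in 2% charcoal-stripped FBS medium were preincubated 6 hr at 37C, dosed with compound, then stimulated with 1 nM E2 (final) for 16 hr; beta-lactamase reporter read by B/G FRET fluorescence after 2 hr substrate loading.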
Estrogen receptor beta (Homo sapiens), sequence (Q92731 whole entry, looked up): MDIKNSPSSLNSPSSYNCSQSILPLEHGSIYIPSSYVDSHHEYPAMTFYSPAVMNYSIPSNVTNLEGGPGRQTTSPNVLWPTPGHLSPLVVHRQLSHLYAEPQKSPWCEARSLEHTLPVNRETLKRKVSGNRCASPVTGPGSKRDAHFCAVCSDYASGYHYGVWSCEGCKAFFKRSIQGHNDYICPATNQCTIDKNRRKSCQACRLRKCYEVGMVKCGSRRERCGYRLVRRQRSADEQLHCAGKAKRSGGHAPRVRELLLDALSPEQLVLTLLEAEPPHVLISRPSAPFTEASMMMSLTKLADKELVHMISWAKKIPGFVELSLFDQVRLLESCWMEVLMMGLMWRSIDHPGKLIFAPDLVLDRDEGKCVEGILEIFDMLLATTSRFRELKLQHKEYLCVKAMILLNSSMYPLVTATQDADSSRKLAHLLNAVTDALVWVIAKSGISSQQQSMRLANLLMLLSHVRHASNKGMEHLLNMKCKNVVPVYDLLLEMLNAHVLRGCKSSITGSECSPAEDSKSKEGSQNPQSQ

Assay [3] is described as follows: qHTS assay to identify small molecule agonists of the androgen receptor (AR) signaling pathway in the presence of an antagonist - cell viability counter screen (AID 1259379). Also: nearly all actives have a fitted effect of over 25% in size. Also: potency is read from the fitted curve at half-maximal effect. In a few lines:
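A CellTiter-Fluor read-out measured viability of MDA-kb2 reporter cells (MMTV promoter with AR and GR response elements). Treatment: nilutamide 3.0uM final with compounds at 15 concentrations, 16 hr, 37C, 0% CO2.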

Assay [4] in a line: qHTS assay to identify small molecule agonists of the estrogen receptor beta (ER-beta) signaling pathway - cell viability counter screen (AID 1259380). Also: nearly all actives have a fitted effect of over 30% in size. Also: potency is read from the fitted curve at half-maximal effect. In a few lines:
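Cells used were ER-beta-UAS-bla HEK293T in medium with 2% charcoal-stripped FBS. They were treated for 16 hr at 37C. Viability came from CellTiter-Glo luminescence.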

Assay [5] is described as follows: qHTS assay to identify small molecule antagonists of the estrogen receptor beta (ER-beta) signaling pathway - cell viability counter screen (AID 1259382). Also: series mostly up to about 92 µM; nearly all actives have a fitted effect of over 55% in size. Summed up: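 Agonist-stimulated (1nM E2) ER-beta-UAS-bla HEK293T cells are incubated with library compounds for 16 hr at 37C. Cell viability is then assessed in the reporter-assay wells by adding CellTiter-Glo and reading luminescence after 30 min.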

In assay [6] the target is Estrogen receptor (Homo sapiens) (UniProt P03372). Kind of assay: qHTS assay to identify small molecule agonists of the estrogen receptor alpha (ER-alpha) signaling pathway in the presence of an antagonist (AID 1259383; calls by dose curve; also: top concentration of the series differs between compounds; nearly all actives have a fitted effect of over 15% in size). In a few lines: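 Using VM7Luc4E2 cells seeded 24hr before treatment, antagonist ICI-182,780 (10.0nM final) was added, followed by compounds at 15 concentrations. Plates incubated 22hr; ONE-Glo luminescence quantified reporter activity.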
Estrogen receptor (Homo sapiens), sequence (P03372 whole entry, looked up): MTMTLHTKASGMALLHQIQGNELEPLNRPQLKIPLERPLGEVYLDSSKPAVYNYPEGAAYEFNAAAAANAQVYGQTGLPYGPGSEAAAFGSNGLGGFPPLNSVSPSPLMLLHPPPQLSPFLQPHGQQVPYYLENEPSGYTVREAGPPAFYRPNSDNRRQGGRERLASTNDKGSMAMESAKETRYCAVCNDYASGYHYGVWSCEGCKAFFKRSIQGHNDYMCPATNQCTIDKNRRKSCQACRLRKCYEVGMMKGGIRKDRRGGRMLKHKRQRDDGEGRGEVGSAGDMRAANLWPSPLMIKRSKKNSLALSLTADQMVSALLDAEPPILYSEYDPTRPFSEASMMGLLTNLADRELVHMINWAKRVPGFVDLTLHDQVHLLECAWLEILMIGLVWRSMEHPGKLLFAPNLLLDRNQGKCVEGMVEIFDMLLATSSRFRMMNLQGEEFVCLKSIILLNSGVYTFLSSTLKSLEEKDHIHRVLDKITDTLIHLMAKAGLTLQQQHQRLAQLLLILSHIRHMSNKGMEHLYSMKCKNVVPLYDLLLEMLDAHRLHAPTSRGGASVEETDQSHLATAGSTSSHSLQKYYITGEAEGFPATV

Assay [7] is described as follows: qHTS assay to identify small molecule agonists of the estrogen receptor alpha (ER-alpha) signaling pathway in the presence of an antagonist - cell viability counter screen (AID 1259386).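 Also: series mostly up to about 92 µM; cells exposed to compounds for 22 h at 37 °C before the viability read; nearly all actives have a fitted effect of over 30% in size.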 In a few lines: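 ICI-182,780 at 10.0nM final accompanies the compound titration (15 concentrations, 22hr, 37C) on VM7Luc4E2 cells. The CellTiter-Fluor fluorescence readout runs in the same wells as the luciferase assay.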

In assay [8] the target is Progesterone receptor (Homo sapiens) (UniProt P06401). Briefly: qHTS assay to identify small molecule agonists of the progesterone receptor (PR) signaling pathway (AID 1346784; calls by dose curve; also: nearly all actives have a fitted effect of over 30% in size). In a few lines: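 Compounds were tested for PR agonism in HEK 293T cells bearing a beta-lactamase gene under UAS control. Treatment lasted 16 hr at 37C; signal came from fluorescence of a FRET substrate.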
Progesterone receptor (Homo sapiens), sequence (P06401 whole entry, looked up): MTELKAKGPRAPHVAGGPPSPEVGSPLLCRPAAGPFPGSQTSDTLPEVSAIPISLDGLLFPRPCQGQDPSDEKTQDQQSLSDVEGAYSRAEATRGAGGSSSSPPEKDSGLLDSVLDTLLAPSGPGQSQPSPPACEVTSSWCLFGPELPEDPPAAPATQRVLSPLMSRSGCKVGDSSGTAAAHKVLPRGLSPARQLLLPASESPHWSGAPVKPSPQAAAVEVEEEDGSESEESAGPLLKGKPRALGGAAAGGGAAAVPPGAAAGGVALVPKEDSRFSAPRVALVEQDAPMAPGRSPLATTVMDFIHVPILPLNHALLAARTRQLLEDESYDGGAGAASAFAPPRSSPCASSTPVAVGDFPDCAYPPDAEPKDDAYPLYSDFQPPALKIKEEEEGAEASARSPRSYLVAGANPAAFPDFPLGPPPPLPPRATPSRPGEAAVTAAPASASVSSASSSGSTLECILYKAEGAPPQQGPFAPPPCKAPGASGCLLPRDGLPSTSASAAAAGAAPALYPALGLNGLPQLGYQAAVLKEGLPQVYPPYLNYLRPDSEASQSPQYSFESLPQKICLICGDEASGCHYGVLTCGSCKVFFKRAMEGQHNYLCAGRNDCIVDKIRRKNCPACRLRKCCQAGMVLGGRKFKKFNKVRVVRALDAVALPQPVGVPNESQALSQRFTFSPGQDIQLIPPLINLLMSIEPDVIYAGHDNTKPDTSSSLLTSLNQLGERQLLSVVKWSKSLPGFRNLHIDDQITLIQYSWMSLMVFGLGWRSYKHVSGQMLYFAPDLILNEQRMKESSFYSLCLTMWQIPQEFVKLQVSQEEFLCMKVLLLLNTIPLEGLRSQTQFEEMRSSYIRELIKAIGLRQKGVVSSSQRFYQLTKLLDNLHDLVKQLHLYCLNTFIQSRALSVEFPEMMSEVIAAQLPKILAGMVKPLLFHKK

Assay [9] shares this target. Kind of assay: qHTS assay to identify small molecule antagonists of the progesterone receptor (PR) signaling pathway (AID 1346795; active = well fitted inhibition curve with a large enough effect in the signal ratio in the repeat runs, not every such curve was filed as active; the % refers to the signal ratio; also: potency is read from the fitted curve at half-maximal effect). Summed up:
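In HEK293T cells bearing the PR-UAS-bla reporter, compound effects on promegestone-driven (1 nM) beta-lactamase expression are assessed after 16 hr using a fluorescent FRET substrate incubated 2 hr at room temperature.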

A short description of assay [10]: qHTS assay to identify small molecule antagonists of the progesterone receptor (PR) signaling pathway - cell viability counter screen (AID 1346798). Also: series mostly up to about 92 µM; nearly all actives have a fitted effect of over 50% in size. Summed up:
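Following a 4 hr attachment, PR-UAS-bla HEK293T cells in charcoal-stripped FBS medium were exposed to compounds with R5020 for 16 hr; CellTiter-Glo was added and luminescence read after 30 min at room temperature.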

A short description of assay [11]: qHTS assay to identify small molecule antagonists of the TGF-beta/Smad signaling pathway - cell viability counter screen (AID 1346824). Also: nearly all actives have a fitted effect of over 50% in size. In a few lines:
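SBE-bla HEK 293T cells were plated overnight at 37 C, then given compounds in DMSO plus TGF-beta1 (added as 0.25 ng/mL solution) for 5 hr. After the bla read, CellTiter-Glo was added to the same wells and luminescence read after 30 min at room temperature.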

The nature of assay [12]: qHTS assay to identify small molecule agonists of the TGF-beta/Smad signaling pathway - cell viability counter screen (AID 1346829). Also: nearly all actives have a fitted effect of over 45% in size. Also: potency is read from the fitted curve at half-maximal effect. In a few lines: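 After overnight seating at 37 C and 5% CO2, reporter cells got compounds for 5 hr and FRET substrate for 2 hr; cell viability then came from CellTiter-Glo luminescence.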
The nature of assay [13]: qHTS assay to identify small molecule agonists of the TGF-beta/Smad signaling pathway (AID 1346859; active = well fitted activation curve with a large enough effect in the signal ratio in the repeat runs, not every such curve was filed as active; the % refers to the signal ratio; also: series mostly up to about 77 µM). Summed up:
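Each well held 4,000 SBE-bla HEK 293T cells incubated overnight before compound addition; 5 hr later the cleavable FRET substrate went on for 2 hr at room temperature, and fluorescence was read at two emissions.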

Assay [14] deals with Thyrotropin-releasing hormone receptor (Homo sapiens) (UniProt P34981). Kind of assay: qHTS assay to identify small molecule antagonists of the thyrotropin-releasing hormone receptor (TRHR) signaling pathway (AID 1346877; active = well fitted inhibition curve with a large enough effect in the repeat runs, not every such curve was filed as active; also: series mostly up to about 51 µM). In a few lines: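 Screening used HEK293 cells engineered with TRHR, with a brief 5 min room-temperature compound exposure preceding addition of TRH to 1 nM. The read-out was kinetic calcium-dye fluorescence, concentration-response from 15 doses in triplicate.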
Thyrotropin-releasing hormone receptor (Homo sapiens), sequence (P34981 whole entry, looked up): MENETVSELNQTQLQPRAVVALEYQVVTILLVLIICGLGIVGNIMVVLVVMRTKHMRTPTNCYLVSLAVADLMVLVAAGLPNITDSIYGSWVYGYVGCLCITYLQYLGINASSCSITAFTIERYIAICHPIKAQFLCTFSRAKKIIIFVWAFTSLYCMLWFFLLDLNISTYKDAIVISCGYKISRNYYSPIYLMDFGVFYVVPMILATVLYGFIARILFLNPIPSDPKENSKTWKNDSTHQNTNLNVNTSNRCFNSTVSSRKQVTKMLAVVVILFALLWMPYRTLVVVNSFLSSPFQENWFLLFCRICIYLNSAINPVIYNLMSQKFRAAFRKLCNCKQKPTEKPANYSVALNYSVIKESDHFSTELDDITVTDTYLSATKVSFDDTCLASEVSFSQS

For assay [15], the target named is Estrogen receptor beta (Homo sapiens) (UniProt Q92731). Kind of assay: qHTS assay to identify small molecule agonists of the estrogen receptor beta (ER-beta) signaling pathway (AID 1259377; active = well fitted activation curve with a large enough effect in the signal ratio in the repeat runs, not every such curve was filed as active; the % refers to the signal ratio). In a few lines:
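Read-out: beta-lactamase FRET fluorescence. Cell line: ER-beta-UAS-bla HEK293T in 2% charcoal-stripped FBS. Exposure: 16 hr at 37C. Substrate step: 2 h at room temperature.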

A short description of assay [16]: qHTS assay to identify small molecule agonists or antagonists of the thyroid stimulating hormone receptor (TSHR) signaling pathway - wild type cell line counter screen (AID 1259384; calls by dose curve). Summed up: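 Wild-type HEK293 cells were plated 18 h at 37 C/5% CO2, pin-dosed with compound plus Ro20-1724 medium, held 30 min at room temperature, then given cAMP-d2 and anti-cAMP-cryptate; fluorescence was read after 1 h. Fifteen concentrations, triplicate.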

The target of assay [17] is Thyrotropin receptor (Homo sapiens) (UniProt P16473). Briefly: qHTS assay to identify small molecule antagonists of the thyroid stimulating hormone receptor (TSHR) signaling pathway (AID 1259385; calls by dose curve; also: nearly all actives have a fitted effect of over 20% in size). Summed up:
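TSHR-HEK293 cells were plated and held 18 h at 37C/5% CO2, then given compound plus Ro20-1724 and stimulated with TSH at 1.5 ng/mL final. After 30 min at room temperature, cAMP was detected with cAMP-d2/anti-cAMP-cryptate (1 h) by fluorescence.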

Assay [18] deals with Androgen receptor (Homo sapiens) (UniProt P10275). Kind of assay: qHTS assay to identify small molecule agonists of the androgen receptor (AR) signaling pathway in the presence of an antagonist (AID 1259381; calls by dose curve; also: nearly all actives have a fitted effect of over 15% in size). Summed up: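 Using human MDA-kb2 cells with an MMTV promoter–luciferase construct (AR and GR response elements), agonist activity is scored under 3.0uM nilutamide (final) co-treatment; 16hr incubation, 37C, luminescence readout via ONE-Glo.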
Androgen receptor (Homo sapiens), sequence (P10275 whole entry, looked up): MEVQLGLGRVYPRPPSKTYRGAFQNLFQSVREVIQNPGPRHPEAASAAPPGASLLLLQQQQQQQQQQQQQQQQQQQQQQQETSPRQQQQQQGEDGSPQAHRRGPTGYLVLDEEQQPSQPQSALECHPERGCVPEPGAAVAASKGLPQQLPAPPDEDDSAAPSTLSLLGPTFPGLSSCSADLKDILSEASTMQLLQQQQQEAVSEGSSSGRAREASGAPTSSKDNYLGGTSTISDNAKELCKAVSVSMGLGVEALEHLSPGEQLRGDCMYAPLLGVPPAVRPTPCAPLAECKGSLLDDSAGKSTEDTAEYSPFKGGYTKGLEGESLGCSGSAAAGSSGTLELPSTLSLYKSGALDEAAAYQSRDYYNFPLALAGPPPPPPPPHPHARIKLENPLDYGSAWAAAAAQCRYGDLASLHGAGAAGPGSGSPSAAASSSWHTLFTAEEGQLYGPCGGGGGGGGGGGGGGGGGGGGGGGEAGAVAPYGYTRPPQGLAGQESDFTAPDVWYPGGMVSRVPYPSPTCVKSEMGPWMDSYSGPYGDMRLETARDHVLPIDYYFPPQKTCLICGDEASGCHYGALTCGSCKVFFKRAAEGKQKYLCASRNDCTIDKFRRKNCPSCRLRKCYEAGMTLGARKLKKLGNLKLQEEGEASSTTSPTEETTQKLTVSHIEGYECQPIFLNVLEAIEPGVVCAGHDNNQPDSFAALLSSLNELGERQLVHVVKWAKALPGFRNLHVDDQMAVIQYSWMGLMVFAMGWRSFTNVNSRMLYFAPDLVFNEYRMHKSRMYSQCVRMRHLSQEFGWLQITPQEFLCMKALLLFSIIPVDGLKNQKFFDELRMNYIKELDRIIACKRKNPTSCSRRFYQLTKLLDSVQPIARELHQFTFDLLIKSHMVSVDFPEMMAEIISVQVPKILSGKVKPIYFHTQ

Assay [19] can be described thus: qHTS assay to identify small molecule agonists of the progesterone receptor (PR) signaling pathway - cell viability counter screen (AID 1346799; calls by dose curve; also: nearly all actives have a fitted effect of over 45% in size; also: potency is read from the fitted curve at half-maximal effect). Summed up:
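Here, 3,000 PR-UAS-bla HEK293T cells per well were treated with compounds for 16 hr after a 6 hr preincubation at 37C and 5% CO2; cell viability is the CellTiter-Glo luminescence signal.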

Each structure is given as a SMILES string. Several values for one entry are separate records, joined by “and”; a condition that tells them apart may be missing. Equal values may be shown once. Records with an inconclusive call do not appear. Activity calls are given as the source filed them. Unless noted, calls follow the shape of the dose curve; as a rule, active = well fitted curve in the direction sought with a large enough effect in the repeat runs; inconclusive = weak or mixed curves; inactive = no such curve, though single readings can be large; an effect the other way counts as inactive or inconclusive.

Thyrotropin receptor (Homo sapiens), sequence (P16473 whole entry, looked up): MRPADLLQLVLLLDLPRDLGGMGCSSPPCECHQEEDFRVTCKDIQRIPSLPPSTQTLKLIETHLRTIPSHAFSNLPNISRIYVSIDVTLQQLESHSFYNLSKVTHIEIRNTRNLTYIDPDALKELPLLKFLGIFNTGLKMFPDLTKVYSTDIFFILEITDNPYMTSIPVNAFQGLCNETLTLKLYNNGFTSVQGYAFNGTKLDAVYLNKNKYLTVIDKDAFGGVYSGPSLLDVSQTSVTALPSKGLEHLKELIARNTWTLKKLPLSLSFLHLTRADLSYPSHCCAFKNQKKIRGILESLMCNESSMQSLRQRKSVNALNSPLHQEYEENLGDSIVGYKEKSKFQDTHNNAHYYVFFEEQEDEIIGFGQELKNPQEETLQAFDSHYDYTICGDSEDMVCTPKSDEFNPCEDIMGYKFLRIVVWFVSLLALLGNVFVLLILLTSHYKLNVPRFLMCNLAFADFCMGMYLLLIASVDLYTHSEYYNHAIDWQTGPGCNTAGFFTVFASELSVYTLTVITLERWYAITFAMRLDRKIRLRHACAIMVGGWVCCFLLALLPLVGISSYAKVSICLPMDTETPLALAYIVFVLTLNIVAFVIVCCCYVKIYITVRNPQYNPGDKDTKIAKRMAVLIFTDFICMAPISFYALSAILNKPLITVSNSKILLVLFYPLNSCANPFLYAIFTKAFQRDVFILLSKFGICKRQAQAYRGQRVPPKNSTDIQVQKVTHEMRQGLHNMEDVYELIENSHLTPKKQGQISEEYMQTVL

For the molecule `O=C(CBr)OCc1ccccc1`, the Potency entry in [1], in assay [2], in assay [3], in assay [4], in assay [5] and in [6] was “inactive” throughout. Moreover, the Potency entry in [7], in assay [8], in assay [9], in assay [10], in assay [11] and in [12] was “inactive” each time. The Potency result in assay [14] is “inactive”. Further, the molecule was classed as inactive in assay [13].

On to `C(=NC1CCCCC1)=NC1CCCCC1`, for which the Potency result in assay [1], in assay [15], in assay [4], in assay [5], in [6] and in [17] was “inactive” each time. Besides, the Potency result in [7], in [8], in assay [9], in [11] and in [14] was “inactive” each time. Also, the Potency is 2.45 µM (active) and 4.86 µM (active) in [3]; 49.3 µM (active) in [12]. Further, the outcome in [16] was inactive.

On to `CC1CC(CC2CCC(N)C(C)C2)CCC1N` (stereo not drawn), for which the Potency entry in [1], in [18], in assay [5], in [6], in [17] and in assay [8] was “inactive” each time. In addition, the Potency result in assay [9], in assay [11], in assay [12] and in [14] was “inactive” each time. Also, the Potency in assay [3] is 27.8 µM (active). For the same molecule, the molecule was called inactive in assay [16] and in assay [13].

`CCOP(=O)(OCC)O/C(=C/Cl)c1ccc(Cl)cc1Cl`: the Potency entry in [1], in [4], in [5], in assay [6], in assay [7] and in [8] was “inactive” throughout. Besides, the Potency result in assay [10], in assay [11] and in assay [14] was “inactive” throughout. The molecule was classed as inactive in [16] and in [13]. The Potency in [9] was 10.9 µM (active).

In the case of `C/C(=C\c1ccccc1)[N+](=O)[O-]`, the Potency entry in [1], in assay [18], in [5], in assay [6], in assay [11] and in assay [12] was “inactive” in each case. Moreover, in assay [14], the Potency entry was “inactive”. Also, the Potency in assay [3] was 24.3 µM (active); in assay [19] it was 68.6 µM (active). Further, in assay [16], the result was inactive.

Consider `N#CCc1ccccc1`, for which the Potency entry in assay [1], in assay [15], in assay [2], in assay [4], in assay [5] and in assay [6] was “inactive” each time. Moreover, the Potency result in assay [17], in assay [7], in assay [8], in assay [9], in assay [10] and in assay [19] was “inactive” each time. The Potency entry in assay [11], in [12] and in assay [14] was “inactive” in each case. The outcome in assay [16] and in assay [13] was inactive.

As for `NC(=O)C(Cl)(Cl)Cl`, the Potency entry in assay [1], in assay [2], in assay [3], in assay [4], in assay [5] and in assay [6] was “inactive” throughout. Further, the Potency entry in assay [17], in assay [7], in assay [8], in [9], in assay [10] and in assay [19] was “inactive” in each case. Moreover, the Potency entry in assay [11], in assay [12] and in [14] was “inactive” in each case. The molecule was classed as inactive in assay [16] and in assay [13].

As for `O=S(=O)(Cl)c1ccccc1`, the Potency entry in assay [1], in [4], in assay [5], in assay [17], in [7] and in [8] was “inactive” each time. Besides, the Potency result in [9], in assay [10], in assay [19], in assay [11] and in assay [12] was “inactive” in each case. The call in assay [16] and in assay [13] was inactive.

With `COC(=O)C(C)N(C(=O)Cc1ccccc1)c1c(C)cccc1C` (stereo not drawn), the Potency entry in [1], in [3], in [18], in assay [6], in [17] and in [7] was “inactive” throughout. Further, the Potency result in assay [8], in [10], in assay [11], in [12] and in assay [14] was “inactive” throughout. The Potency in assay [4] was 61.1 µM (active). The molecule was called inactive in assay [16].
